# According to the supplement of paper PMC10849652:
# Of roughly 8,800 targets only a part is listed; those with a hit were picked by preference. About 0.5% of all pairs of compound and target were hits. A number with no mark means an inactive call.
# Experiments:
# Assay in all cases: log2 fold change, soluble protein after heating vs DMSO (PISA); higher = thermal stabilisation; K562 lysate, 10 uM; active = over 0.2 and 3.5 SD of the protein, either way, in both replicates (recomputed)
# vemurafenib = compound: CCCS(=O)(=O)Nc1ccc(F)c(C(=O)c2c[nH]c3ncc(-c4ccc(Cl)cc4)cc23)c1F [vemurafenib]
# Procedure, shortened: (§1)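 Values give the log-two fold change in thermal stability against solvent controls, from duplicates. Crude K562 extract at 1 mg/mL protein, made by dounce homogenisation in PBS pH 7.4 with 1 mM MgCl2, was treated with 10 μM compound for 30 min. After 3 min heating across 48°C-58°C, aliquots were pooled, adjusted to 0.5% NP-40 at 4°C and centrifuged at 21,000xg for 90 min. The supernatant was measured by TMTpro 16plex LC-MS/MS with channel sums equalised.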
# [1] = compound: CCCS(=O)(=O)Nc1ccc(F)c(C(=O)c2c[nH]c3ncc(Cl)cc23)c1F
# Procedure, shortened: as §1
# barasertib = compound: CCN(CCCOc1ccc2c(Nc3cc(CC(=O)Nc4cccc(F)c4)[nH]n3)ncnc2c1)CCOP(=O)(O)O [barasertib]
# Procedure, shortened: as §1
# [2] = compound: CC[C@@H]1C(=O)N(C)c2cnc(Nc3ccc(C(=O)NC4CCN(C)CC4)cc3OC)nc2N1C1CCCC1
# Procedure, shortened: as §1
# volasertib = compound: CC[C@@H]1C(=O)N(C)c2cnc(Nc3ccc(C(=O)N[C@H]4CC[C@H](N5CCN(CC6CC6)CC5)CC4)cc3OC)nc2N1C(C)C [volasertib]
# Procedure, shortened: as §1
# [3] = compound: CCn1c(C(=O)N(C2CC2)C2CC2)cc2c3c(ncn3C)c(Nc3cc(C)n(C)n3)nc21
# Procedure, shortened: as §1
# [4] = compound: CCn1cc(-c2ccnc3[nH]c(-c4cccc(CN(C)C)c4)cc23)c(-c2ccc(NC(=O)N(C)C)cc2)n1
# Procedure, shortened: as §1
# [5] = compound: CN1CCC(CNc2ccc3ncc(-c4cccc(OC(F)(F)F)c4)n3n2)CC1
# Procedure, shortened: as §1
# saracatinib = compound: CN1CCN(CCOc2cc(OC3CCOCC3)c3c(Nc4c(Cl)ccc5c4OCO5)ncnc3c2)CC1 [saracatinib]
# Procedure, shortened: as §1
# sotrastaurin = compound: CN1CCN(c2nc(C3=C(c4c[nH]c5ccccc45)C(=O)NC3=O)c3ccccc3n2)CC1 [sotrastaurin]
# Procedure, shortened: as §1
# alvocidib = compound: CN1CC[C@H](c2c(O)cc(O)c3c(=O)cc(-c4ccccc4Cl)oc23)[C@H](O)C1 [alvocidib]
# Procedure, shortened: as §1
# Tubastatin A = compound: CN1CCc2c(c3ccccc3n2Cc2ccc(C(=O)NO)cc2)C1 [Tubastatin A]
# Procedure, shortened: as §1
# [6] = compound: CNC(=O)C1=CC=CC=C1NC2=NC(=NC=C2Cl)NC3=C(C=C(C=C3)N4CCOCC4)OC
# Procedure, shortened: as §1
# defactinib = compound: CNC(=O)c1ccc(Nc2ncc(C(F)(F)F)c(NCc3nccnc3N(C)S(C)(=O)=O)n2)cc1 [defactinib]
# Procedure, shortened: as §1
# [7] = compound: CNc1nc(-c2ccc3c(N)n[nH]c3c2)cc(N2C[C@@H](C(=O)NC3CCCCC3)CC[C@H]2C)n1
# Procedure, shortened: as §1
# encorafenib = compound: COC(=O)N[C@@H](C)CNc1nccc(-c2cn(C(C)C)nc2-c2cc(Cl)cc(NS(C)(=O)=O)c2F)n1 [encorafenib]
# Procedure, shortened: as §1
# [8] = compound: COC(=O)[C@H](CCSC)NC(=O)C1=C(C=C(C=C1)NC[C@H](CS)N)C2=CC=CC=C2
# Procedure, shortened: as §1
# alisertib = compound: COc1cc(Nc2ncc3c(n2)-c2ccc(Cl)cc2C(c2c(F)cccc2OC)=NC3)ccc1C(=O)O [alisertib]
# Procedure, shortened: as §1
# [9] = compound: COc1cc2nc(-c3cc(F)ccc3O)nc(N[C@@H]3CNC[C@H]3C(C)(C)O)c2cc1OC
# Procedure, shortened: as §1
# gefitinib = compound: COc1cc2ncnc(Nc3ccc(F)c(Cl)c3)c2cc1OCCCN1CCOCC1 [gefitinib]
# Procedure, shortened: as §1
# UniProt P45983, sequence (P45983 whole entry, looked up): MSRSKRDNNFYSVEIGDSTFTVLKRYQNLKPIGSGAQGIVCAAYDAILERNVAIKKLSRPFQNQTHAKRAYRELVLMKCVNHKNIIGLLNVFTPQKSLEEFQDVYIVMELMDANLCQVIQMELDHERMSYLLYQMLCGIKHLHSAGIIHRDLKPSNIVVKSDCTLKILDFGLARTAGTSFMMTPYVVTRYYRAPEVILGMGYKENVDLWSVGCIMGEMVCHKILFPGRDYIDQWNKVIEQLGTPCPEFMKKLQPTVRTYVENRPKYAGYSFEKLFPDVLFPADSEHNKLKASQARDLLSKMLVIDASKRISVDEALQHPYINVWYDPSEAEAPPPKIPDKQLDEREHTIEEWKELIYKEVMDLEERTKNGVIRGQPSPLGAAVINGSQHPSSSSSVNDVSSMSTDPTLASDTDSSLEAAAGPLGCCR
# UniProt Q09328, sequence (Q09328 whole entry, looked up): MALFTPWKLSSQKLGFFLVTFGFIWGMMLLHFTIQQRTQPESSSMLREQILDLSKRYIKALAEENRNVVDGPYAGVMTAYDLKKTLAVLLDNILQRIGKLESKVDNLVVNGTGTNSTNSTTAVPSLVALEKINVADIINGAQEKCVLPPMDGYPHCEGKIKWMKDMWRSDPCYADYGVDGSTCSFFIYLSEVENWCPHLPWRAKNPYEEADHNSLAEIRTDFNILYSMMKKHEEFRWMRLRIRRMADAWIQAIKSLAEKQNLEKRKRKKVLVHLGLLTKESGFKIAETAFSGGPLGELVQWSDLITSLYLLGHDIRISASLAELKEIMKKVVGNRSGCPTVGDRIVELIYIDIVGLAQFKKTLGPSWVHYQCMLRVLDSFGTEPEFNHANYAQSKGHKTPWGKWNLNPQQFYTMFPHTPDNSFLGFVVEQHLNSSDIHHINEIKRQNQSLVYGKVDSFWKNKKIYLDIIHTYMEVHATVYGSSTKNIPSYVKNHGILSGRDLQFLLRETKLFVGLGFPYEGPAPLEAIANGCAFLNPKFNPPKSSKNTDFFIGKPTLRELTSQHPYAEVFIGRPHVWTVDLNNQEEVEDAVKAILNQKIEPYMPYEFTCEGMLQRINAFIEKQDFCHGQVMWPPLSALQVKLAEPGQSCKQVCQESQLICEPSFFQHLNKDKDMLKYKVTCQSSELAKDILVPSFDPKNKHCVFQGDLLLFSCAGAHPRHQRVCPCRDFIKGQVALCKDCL
# UniProt P48449, sequence (P48449 whole entry, looked up): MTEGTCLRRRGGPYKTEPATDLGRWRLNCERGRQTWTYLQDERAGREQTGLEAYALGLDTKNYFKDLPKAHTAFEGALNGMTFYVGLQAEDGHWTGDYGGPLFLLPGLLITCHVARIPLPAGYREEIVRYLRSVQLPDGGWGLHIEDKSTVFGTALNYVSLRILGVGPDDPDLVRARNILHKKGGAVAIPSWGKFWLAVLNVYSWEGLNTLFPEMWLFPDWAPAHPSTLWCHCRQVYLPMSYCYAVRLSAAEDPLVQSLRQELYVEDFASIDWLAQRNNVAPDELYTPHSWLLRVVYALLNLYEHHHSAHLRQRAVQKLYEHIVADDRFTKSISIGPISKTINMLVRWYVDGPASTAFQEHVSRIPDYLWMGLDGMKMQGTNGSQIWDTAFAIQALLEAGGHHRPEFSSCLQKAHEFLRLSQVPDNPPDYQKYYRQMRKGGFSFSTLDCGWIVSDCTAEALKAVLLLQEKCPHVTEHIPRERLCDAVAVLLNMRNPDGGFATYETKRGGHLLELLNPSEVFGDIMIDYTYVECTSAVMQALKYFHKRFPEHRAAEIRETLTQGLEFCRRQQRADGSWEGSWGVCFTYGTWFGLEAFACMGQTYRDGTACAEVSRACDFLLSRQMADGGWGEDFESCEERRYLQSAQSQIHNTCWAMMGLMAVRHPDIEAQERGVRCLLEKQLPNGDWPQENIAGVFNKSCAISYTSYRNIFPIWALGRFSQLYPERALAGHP
# UniProt O14733, sequence (O14733 whole entry, looked up): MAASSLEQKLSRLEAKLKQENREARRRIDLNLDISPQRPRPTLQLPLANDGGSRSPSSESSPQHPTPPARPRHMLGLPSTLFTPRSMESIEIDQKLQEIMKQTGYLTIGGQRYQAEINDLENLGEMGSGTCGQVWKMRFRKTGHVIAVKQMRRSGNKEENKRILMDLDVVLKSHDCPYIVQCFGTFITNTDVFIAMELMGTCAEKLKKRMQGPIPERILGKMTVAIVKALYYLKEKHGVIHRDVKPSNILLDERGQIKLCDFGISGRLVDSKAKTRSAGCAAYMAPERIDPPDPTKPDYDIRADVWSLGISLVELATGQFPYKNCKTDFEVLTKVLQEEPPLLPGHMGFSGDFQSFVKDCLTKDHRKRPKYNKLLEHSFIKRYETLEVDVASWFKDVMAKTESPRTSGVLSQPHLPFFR
# UniProt Q71F56, sequence (Q71F56 whole entry, looked up): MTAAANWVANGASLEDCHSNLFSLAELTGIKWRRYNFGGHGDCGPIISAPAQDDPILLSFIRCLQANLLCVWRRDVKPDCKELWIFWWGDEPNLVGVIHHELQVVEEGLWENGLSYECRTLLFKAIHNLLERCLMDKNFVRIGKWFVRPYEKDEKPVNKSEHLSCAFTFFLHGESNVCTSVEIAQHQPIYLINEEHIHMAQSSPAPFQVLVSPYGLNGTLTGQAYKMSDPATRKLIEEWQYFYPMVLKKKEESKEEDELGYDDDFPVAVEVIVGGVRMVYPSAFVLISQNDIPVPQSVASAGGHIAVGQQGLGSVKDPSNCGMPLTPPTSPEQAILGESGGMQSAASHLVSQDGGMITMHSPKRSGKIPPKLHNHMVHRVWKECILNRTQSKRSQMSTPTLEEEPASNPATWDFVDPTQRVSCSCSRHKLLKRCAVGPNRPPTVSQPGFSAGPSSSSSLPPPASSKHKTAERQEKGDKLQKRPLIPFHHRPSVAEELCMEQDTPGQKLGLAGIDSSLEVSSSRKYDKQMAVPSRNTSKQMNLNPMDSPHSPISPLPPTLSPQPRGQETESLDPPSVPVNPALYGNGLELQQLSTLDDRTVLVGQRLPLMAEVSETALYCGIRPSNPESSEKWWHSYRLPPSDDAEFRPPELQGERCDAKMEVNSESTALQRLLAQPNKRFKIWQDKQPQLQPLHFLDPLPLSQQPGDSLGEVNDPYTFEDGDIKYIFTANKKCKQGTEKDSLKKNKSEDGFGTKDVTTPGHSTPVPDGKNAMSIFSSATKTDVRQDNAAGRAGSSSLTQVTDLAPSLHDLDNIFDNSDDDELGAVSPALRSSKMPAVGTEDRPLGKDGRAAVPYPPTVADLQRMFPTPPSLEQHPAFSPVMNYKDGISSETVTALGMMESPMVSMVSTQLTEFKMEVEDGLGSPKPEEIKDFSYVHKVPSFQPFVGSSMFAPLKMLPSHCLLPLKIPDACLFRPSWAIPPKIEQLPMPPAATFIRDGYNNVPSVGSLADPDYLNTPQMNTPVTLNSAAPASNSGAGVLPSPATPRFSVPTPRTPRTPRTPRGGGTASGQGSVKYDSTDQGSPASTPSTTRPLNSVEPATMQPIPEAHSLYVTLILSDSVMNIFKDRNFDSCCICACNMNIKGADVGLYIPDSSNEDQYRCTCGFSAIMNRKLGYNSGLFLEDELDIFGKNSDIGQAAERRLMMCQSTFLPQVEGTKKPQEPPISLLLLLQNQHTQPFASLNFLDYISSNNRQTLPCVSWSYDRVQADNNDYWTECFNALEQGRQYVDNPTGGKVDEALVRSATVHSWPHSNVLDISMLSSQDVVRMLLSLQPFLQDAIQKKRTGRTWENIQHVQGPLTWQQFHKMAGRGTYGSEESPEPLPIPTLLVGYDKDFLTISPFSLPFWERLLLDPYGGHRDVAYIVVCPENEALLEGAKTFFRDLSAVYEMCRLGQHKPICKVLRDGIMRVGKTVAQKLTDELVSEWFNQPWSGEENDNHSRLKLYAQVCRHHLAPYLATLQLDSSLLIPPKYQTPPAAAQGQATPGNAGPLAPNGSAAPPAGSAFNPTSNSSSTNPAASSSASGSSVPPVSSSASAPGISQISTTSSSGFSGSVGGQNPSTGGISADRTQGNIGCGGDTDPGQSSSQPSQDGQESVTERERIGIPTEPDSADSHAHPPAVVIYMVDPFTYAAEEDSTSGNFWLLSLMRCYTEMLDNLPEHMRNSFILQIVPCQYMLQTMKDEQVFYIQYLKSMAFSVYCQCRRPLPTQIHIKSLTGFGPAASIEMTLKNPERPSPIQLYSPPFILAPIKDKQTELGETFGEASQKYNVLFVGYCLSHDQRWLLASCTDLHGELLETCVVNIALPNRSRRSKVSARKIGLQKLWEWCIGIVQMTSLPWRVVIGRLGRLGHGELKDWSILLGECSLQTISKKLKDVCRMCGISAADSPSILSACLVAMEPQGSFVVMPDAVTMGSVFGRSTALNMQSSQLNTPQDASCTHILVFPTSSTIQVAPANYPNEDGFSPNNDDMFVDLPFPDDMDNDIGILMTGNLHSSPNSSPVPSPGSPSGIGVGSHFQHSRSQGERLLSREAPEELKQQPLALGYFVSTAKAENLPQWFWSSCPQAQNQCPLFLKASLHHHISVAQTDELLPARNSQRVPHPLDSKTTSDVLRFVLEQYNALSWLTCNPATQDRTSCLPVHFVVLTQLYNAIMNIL
# UniProt Q8IW41, sequence (Q8IW41 whole entry, looked up): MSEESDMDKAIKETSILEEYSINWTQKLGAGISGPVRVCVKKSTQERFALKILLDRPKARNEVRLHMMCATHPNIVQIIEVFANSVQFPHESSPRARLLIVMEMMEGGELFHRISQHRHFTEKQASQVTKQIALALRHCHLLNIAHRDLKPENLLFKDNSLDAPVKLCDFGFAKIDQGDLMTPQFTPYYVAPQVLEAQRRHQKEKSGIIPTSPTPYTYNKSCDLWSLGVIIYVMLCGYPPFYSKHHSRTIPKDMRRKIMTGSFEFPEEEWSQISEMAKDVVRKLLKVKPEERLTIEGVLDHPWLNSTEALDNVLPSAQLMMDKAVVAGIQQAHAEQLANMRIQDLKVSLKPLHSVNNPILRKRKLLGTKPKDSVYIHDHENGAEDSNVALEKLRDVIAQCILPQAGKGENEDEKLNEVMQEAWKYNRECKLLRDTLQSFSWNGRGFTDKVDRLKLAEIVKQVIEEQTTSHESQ
Target,log2 fold change (vemurafenib),log2 fold change [1],log2 fold change (barasertib),log2 fold change [2],log2 fold change (volasertib),log2 fold change [3],log2 fold change [4],log2 fold change [5],log2 fold change (saracatinib),log2 fold change (sotrastaurin),log2 fold change (alvocidib),log2 fold change (Tubastatin A),log2 fold change [6],log2 fold change (defactinib),log2 fold change [7],log2 fold change (encorafenib),log2 fold change [8],log2 fold change (alisertib),log2 fold change [9],log2 fold change (gefitinib)
MED13L (UniProt Q71F56),-0.043,-0.012,0.028,0.01,-0.058,0.038,-0.023,0.064,-0.037,-0.018,0.042,-0.069,0.016,-0.011,-0.004,0.02,0.021,-0.084,-0.005,0.01
MAP7D3 (UniProt Q8IWC1),-0.153,-0.039,-0.031,-0.056,0.018,0.029,-0.053,-0.006,-0.019,-0.024,-0.063,0.015,0.037,-0.379 (active),-0.011,0.223,0.013,0.01,-0.02,0.017
MAD2L1BP isoform 3 (UniProt Q15013),0.003,0.009,0.054,-0.076,-0.042,0.022,0,0.03,0.021,0.01,0.047,-0.135,0.088,0.068,-0.012,0.138,0.234,0.052,-0.009,-0.054
LRPPRC (UniProt P42704),0.032,0.024,0.101,-0.141,-0.072,0.076,0.033,-0.087,0.045,0.005,0.076,-0.091,0.011,0.037,-0.041,0.005,0.079,0.029,-0.006,-0.005
MAP2K7 isoform 4 (UniProt O14733),0.073,0.087,-0.02,0.016,-0.04,0.042,0.004,-0.02,0.032,0.02,0.023,-0.15,0.023,-0.035,0.036,-0.059,0.177,0.006,-0.009,-0.08
MECR (UniProt Q9BV79),0.055,0.035,0.008,-0.05,-0.008,0.004,-0.043,0.023,0.095,-0.007,0.018,0.014,0.01,0.007,0.053,-0.06,0.049,0,0.04,-0.011
KIF11 (UniProt P52732),-0.027,0.003,0.023,-0.011,-0.024,0.025,-0.055,0.018,0.023,0.026,0.008,-0.107,0.035,-0.007,-0.022,0.034,0.032,-0.013,-0.003,0.016
LSS (UniProt P48449),0.016,-0.009,0.044,-0.078,0.434 (active),-0.009,-0.09,0.123,-0.043,0,-0.011,0.021,-0.03,-0.026,0.021,0.031,0.02,0.011,0.032,0.055
KLC2 (UniProt Q9H0B6),0.066,0.042,0.042,-0.043,-0.074,-0.009,-0.015,-0.069,0.008,-0.016,-0.034,-0.072,0.004,-0.048,-0.006,0.01,0.043,-0.038,0.001,-0.098
MLST8 (UniProt Q9BVC4),0.025,0.029,0.074,0.026,-0.009,0.023,-0.03,0.012,0.075,-0.045,0.009,-0.072,-0.059,-0.023,-0.059,-0.012,0.038,-0.016,-0.01,-0.004
KIF15 (UniProt Q9NS87),-0.01,0.045,0.016,-0.018,-0.053,0.036,0.006,-0.036,0.019,0,-0.002,-0.058,0.006,-0.011,0.006,0.01,0.121,-0.013,-0.014,0.003
MAPKAPK5 (UniProt Q8IW41),-0.111,-0.11,-0.013,-0.009,-0.052,0.031,0.017,-0.02,-0.009,-0.068,0.055,0,0.006,0.003,-0.089,-0.074,-0.125,-0.006,0.01,0.019
LSM8 (UniProt O95777),-0.054,0.018,0.355,-0.019,0.027,0,-0.058,0.052,-0.005,-0.017,-0.012,0.018,0.007,0.048,-0.028,0.032,-0.076,-0.026,0.005,0.046
MGAT5 (UniProt Q09328),-0.254,-0.07,0.062,-0.08,-0.065,0.021,0.094,-0.138,-0.036,0.002,0.056,-0.009,-0.011,-0.337 (active),-0.026,0.006,-0.095,0.025,0.054,-0.064
MAP4 (UniProt E7EVA0),-0.019,0.01,0.04,0.125,-0.021,-0.141,-0.024,0.029,0.024,-0.008,-0.074,0.1,0,0.01,0.037,-0.04,-0.117,-0.028,0.054,0.098
MAPK8 isoform 3 (UniProt P45983),0.06,0.022,0.007,-0.123,-0.02,-0.005,0.013,0.055,0.027,0.01,0.01,-0.111,0.541 (active),-0.07,-0.144,0.135,0,-0.022,0.003,-0.042
